PubChem BioAssay (NCI)
The panel holds about 83,000 compounds, 20% with a hit somewhere; the sample as a whole holds those more often.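 Activity criterion: percent growth below 10, measured after cells in 96-well plates were exposed to a single compound concentration for 48 hours.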 Values without a mark were called inactive. Activity calls are given as the source filed them.

Legend:
Test in all cases: NCI-60 one-dose screen, 48 h (100 = growth as untreated, 0 = no growth, -100 = all killed)
Conditions in all cases: 10 µM
HCT-15 colon = test system: HCT-15 colon
HT29 colon = test system: HT29 colon
SNB-75 CNS = test system: SNB-75 CNS
SNB-19 CNS = test system: SNB-19 CNS
U251 CNS = test system: U251 CNS
PC-3 prostate = test system: PC-3 prostate
SK-MEL-5 melanoma = test system: SK-MEL-5 melanoma
UACC-62 melanoma = test system: UACC-62 melanoma
LOX IMVI melanoma = test system: LOX IMVI melanoma
SK-MEL-28 melanoma = test system: SK-MEL-28 melanoma
SK-MEL-2 melanoma = test system: SK-MEL-2 melanoma
EKVX NSCLC = test system: EKVX NSCLC
SN12C renal = test system: SN12C renal
UO-31 renal = test system: UO-31 renal
TK-10 renal = test system: TK-10 renal
ACHN renal = test system: ACHN renal
CAKI-1 renal = test system: CAKI-1 renal
A498 renal = test system: A498 renal
CCRF-CEM leukemia = test system: CCRF-CEM leukemia
MOLT-4 leukemia = test system: MOLT-4 leukemia

| Compound | growth (HCT-15 colon) | growth (HT29 colon) | growth (SNB-75 CNS) | growth (SNB-19 CNS) [%] | growth (U251 CNS) | growth (PC-3 prostate) [%] | growth (SK-MEL-5 melanoma) | growth (UACC-62 melanoma) | growth (LOX IMVI melanoma) | growth (SK-MEL-28 melanoma) | growth (SK-MEL-2 melanoma) | growth (EKVX NSCLC) | growth (SN12C renal) | growth (UO-31 renal) | growth (TK-10 renal) [%] | growth (ACHN renal) | growth (CAKI-1 renal) | growth (A498 renal) | growth (CCRF-CEM leukemia) | growth (MOLT-4 leukemia) |
| --- | --- | --- | --- | --- | --- | --- | --- | --- | --- | --- | --- | --- | --- | --- | --- | --- | --- | --- | --- | --- |
| CCN1C(=O)CC(SC2CC(=O)N(CC)C2=O)C1=O (configuration not stated) | 105% | 79.7% | 97.4% | 95.7 | 102% | 101 | 104% | 102% | 95.2% | 112% | 93.6% | 95.9% | 98.6% | 80.2% | 89.4 | 106% | 95.1% | 74.9% | 94.1% | 72% |
| CNC(=O)c1cc(Oc2ccc3c(c2)sc2nc(-c4ccc(NC(=O)Nc5ccc(Cl)c(C(F)(F)F)c5)cc4)cn23)ccn1 | 71.4% | 67.2% | 66.6% | 85.7 | 61.9% | 64 | 86.6% | 88% | 76.1% | 88.4% | 75.4% | 77.3% | 87.3% | 73.9% | 81 | 82.8% | 80.6% | 83% | – | 64.2% |
| OCC1OC(n2cnc3c(NCc4ccco4)ncnc32)C(O)C1O (configuration not stated) | 6.12% (active) | 23.3% | 14.7% | 28.5 | 43.7% | 22 | 23.7% | 32.5% | -63.7% (active) | 68.1% | 76% | 65.3% | 7.6% (active) | 20.4% | 41.4 | 4.08% (active) | 14.1% | 9.69% (active) | 6.74% (active) | -4.64% (active) |
| O=C(O)c1ccc(-n2cc(CNc3ccc(Cl)cc3)c(-c3ccccc3)n2)cc1 | 70.5% | 102% | 78.4% | 94.8 | 93.5% | 97.2 | 87.6% | 67.6% | 74.3% | 92.8% | 78.5% | 78.1% | 94.9% | 82.4% | 91.7 | 79.5% | 88.8% | 91.4% | – | 82.4% |
| NS(=O)(=O)Oc1ccc(NC(=O)C2CCCCCC2)cc1 | 100% | 108% | 96.1% | 101 | 100% | 96.5 | 101% | 99.7% | 98.8% | 104% | 106% | 85.1% | 99.1% | 82.1% | 105 | 97.3% | 87.4% | 122% | 89.4% | 104% |
| COc1cc(/C=C/c2cc(/C=C/c3ccc(O)c(OC)c3)nc(N)n2)ccc1O | 29.5% | -76.2% (active) | 5.5% (active) | 23.2 | 2.97% (active) | 13 | -18.4% (active) | -57.7% (active) | -16.1% (active) | 9.55% (active) | -21% (active) | 22.2% | 22.1% | 3.16% (active) | 21.4 | 13.5% | 19.2% | -56.9% (active) | 1.68% (active) | 4.17% (active) |
| O=C(Nc1ccc(NS(=O)(=O)c2ccc(F)cc2)cc1)C12CC3CC(CC(C3)C1)C2 | 86.8% | 89.6% | 90% | 93.7 | 91.3% | 78.8 | 93.9% | 92.4% | 92.2% | 99.9% | 107% | 74.4% | 92.6% | 75.1% | 96.7 | 102% | 86% | 90.8% | 84.2% | 77.7% |
| O=C(CCCSc1nc(-c2ccc(Cl)cc2)cc(-c2ccc(Cl)cc2)n1)NO | 17.6% | 23.2% | 13.7% | 17.7 | 17.2% | 21 | -31.7% (active) | -10.7% (active) | -2.15% (active) | 25% | 20.8% | -19.7% (active) | 4.81% (active) | -34.9% (active) | 24.3 | 2.26% (active) | 2.08% (active) | -3% (active) | – | 4.91% (active) |
